TPT1 inh = inhibitors of Candida albicans tRNA 2'-phosphotransferase TPT1 | recombinant caTPT1, FP RNA substrate dephosphorylation | inhibition, % at 5 µM | 300,000 tested, 0.81% active | AID 1962;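 active = inhibition above the mean of all tested compounds plus 3 SD, set per screening campaign, cut at about 24% in these data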;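 also: plate controls were DMSO alone for no effect and ferristatin control at 100 nM for full effect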
CRFR2-BP ag = CRF-BP/CRF-R2 complex agonism; AID 588473; HEK293 CRF-R2/CRF-BP, calcium dye fluorescence (FLIPR); percent of saturating CRF peptide response; 350,000 tested, 0.46% active; activation, % at 13.2 µM;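 active = activation of at least 50%, plus an integration ratio under a set limit after plate pattern correction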;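 also: plate controls were neutral control wells without compound for no effect and CRF at EC100 for full effect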
IDE act = boosts human insulin-degrading enzyme activity in HEK cells; P14735; FAbeta-B cleavage, fluorescence polarization; 0% vehicle, 100% cell-free pure enzyme wells; activation, % at 5.96 µM; 340,000 tested, 0.073% active; AID 493087;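 active = activation above the mean of all tested compounds plus 3 SD, set per screening campaign, cut at about 17% in these data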
Target sequence (P14735 whole entry, looked up): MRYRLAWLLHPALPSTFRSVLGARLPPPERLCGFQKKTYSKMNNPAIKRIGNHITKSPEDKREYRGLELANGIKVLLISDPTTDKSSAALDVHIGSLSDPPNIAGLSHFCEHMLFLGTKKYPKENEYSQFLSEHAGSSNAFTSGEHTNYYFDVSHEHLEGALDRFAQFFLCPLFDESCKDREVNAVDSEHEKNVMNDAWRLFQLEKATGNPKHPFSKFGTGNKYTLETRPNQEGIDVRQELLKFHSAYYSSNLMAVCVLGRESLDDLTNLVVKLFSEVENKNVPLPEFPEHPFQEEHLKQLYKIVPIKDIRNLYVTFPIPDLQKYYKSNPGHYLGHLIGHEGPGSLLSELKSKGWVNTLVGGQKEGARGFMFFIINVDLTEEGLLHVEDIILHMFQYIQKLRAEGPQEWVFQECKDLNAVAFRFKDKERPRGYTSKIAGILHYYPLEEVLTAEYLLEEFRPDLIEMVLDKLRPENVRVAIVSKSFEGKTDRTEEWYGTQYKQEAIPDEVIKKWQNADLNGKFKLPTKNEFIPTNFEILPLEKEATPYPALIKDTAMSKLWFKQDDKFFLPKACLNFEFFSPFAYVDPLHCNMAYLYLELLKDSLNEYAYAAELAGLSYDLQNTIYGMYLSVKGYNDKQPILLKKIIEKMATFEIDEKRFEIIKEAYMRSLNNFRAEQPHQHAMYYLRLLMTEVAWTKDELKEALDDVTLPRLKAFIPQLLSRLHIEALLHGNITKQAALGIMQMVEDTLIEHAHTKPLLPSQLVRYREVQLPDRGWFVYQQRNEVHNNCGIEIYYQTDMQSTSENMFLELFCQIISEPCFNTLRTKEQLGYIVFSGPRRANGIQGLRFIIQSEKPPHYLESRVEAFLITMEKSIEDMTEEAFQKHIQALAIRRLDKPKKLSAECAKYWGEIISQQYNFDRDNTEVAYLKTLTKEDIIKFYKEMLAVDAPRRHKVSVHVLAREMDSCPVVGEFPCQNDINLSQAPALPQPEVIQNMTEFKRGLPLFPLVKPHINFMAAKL
IDE cell inh = cellular human IDE inhibition. 320,000 tested, 0.41% active. AID 434962. inhibition, % at 5.59 µM. HEK cells, FAbetaB cleavage, fluorescence polarization. P14735;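 active = percent inhibition above the average of all tested compounds plus 3 SD, set per screening campaign, cut at about 16% in these data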;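 also: IDE supplied by intact live HEK cells; FP after avidin binding of uncleaved biotin substrate so inhibition keeps polarization high; 0% = DMSO wells and 100% = 60 µM reference IDE inhibitor Ii1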
cardiac RTF act = cardiac RTF calcium sensitization. 340,000 tested, 0.24% active. IANBD-labeled TnC RTF fluorescence at EC20 calcium; 0% EC20 calcium, 100% full calcium. P19429+P45379. activation, % at 7.2 µM;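 active = activation above the mean over all tested compounds plus 3 SD, cut at about 30% in these data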;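 also: rise in fluorescence read as greater calcium sensitivity of cardiac thin filaments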
RTF Ca sens inh = cardiac RTF calcium desensitization; inhibition, % at 7.15 µM; 340,000 tested, 0.12% active; IANBD-labeled cardiac RTF, Ca2+ fluorescence;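 active = inhibition above the mean inhibition of all tested compounds plus 3 SD, cut at about 17% in these data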;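 also: assay run at fixed EC70 calcium of 1.6 mM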
The depositor's hits bear a star. Hits are enriched below; roughly 1.5% of the tested compounds scored in any of these assays.

Screening COc1ccccc1NC(=O)Cn1cnc2c(nc3n2CCCCC3)c1=O returned TPT1 inh -2.9, CRFR2-BP ag 0.5, IDE act 7.2, IDE cell inh -2.0, cardiac RTF act -4.9 and RTF Ca sens inh -1.8.
For CC(C)CN(C(=O)COC(=O)c1ccc(Br)cc1)c1c(N)n(Cc2ccccc2)c(=O)[nH]c1=O the results were TPT1 inh -0.2, CRFR2-BP ag 6.7, IDE act 22.0*, IDE cell inh -2.0, cardiac RTF act -5.5 and RTF Ca sens inh -2.8.
`Cc1ccc(C(=O)N/C(=C\c2ccc(-c3cccc([N+](=O)[O-])c3)o2)C(=O)NC(C)(C)C)cc1` gave TPT1 inh -0.1, CRFR2-BP ag 0.5, IDE act 2.2, IDE cell inh -0.4, cardiac RTF act -2.3 and RTF Ca sens inh -3.1.
CC(=NNC(=O)c1ccncc1)c1ccc2ccccc2c1O was read as CRFR2-BP ag 296.5*, IDE act -101.8, cardiac RTF act 48.3* and RTF Ca sens inh -65.9.
`COC(=O)C1=NN(C(=O)c2ccccc2)C(O)(c2ccc([N+](=O)[O-])cc2)C1` (stereo not given) gave CRFR2-BP ag 46.6, IDE act 5.8, cardiac RTF act 4.1 and RTF Ca sens inh -8.2.
`Cc1noc(C)c1CCC(=O)NC1CCCN(Cc2ccc(CC(C)C)cc2)C1` (stereo not given) gave TPT1 inh -0.7, CRFR2-BP ag 1.0, IDE act 4.5, IDE cell inh 1.3, cardiac RTF act -0.3 and RTF Ca sens inh -9.4.
For Cc1ccc(C(=O)/C=C/N(C)C)o1 the results were TPT1 inh 6.7, CRFR2-BP ag -0.5, IDE act 6.8, IDE cell inh 5.5, cardiac RTF act 4.7 and RTF Ca sens inh -9.4.
Screening O=C(Nc1ccccc1)N1CCN(c2nc(-c3ccccc3)ns2)CC1 returned TPT1 inh -2.2, CRFR2-BP ag 0.9, IDE act -26.0, IDE cell inh 13.9, cardiac RTF act -3.9 and RTF Ca sens inh 7.3.
Cc1ccccc1C(=O)NNC(=S)NC(=O)COc1ccccc1 was read as TPT1 inh -1.6, CRFR2-BP ag 129.1*, IDE act -3.5, IDE cell inh 2.1, cardiac RTF act -8.8 and RTF Ca sens inh -1.3.
For O=S(=O)(NC1CCCCC1N1CCN(c2ccc(F)cc2)CC1)c1ccc(Cl)cc1 (stereo not given) the results were TPT1 inh 2.2, CRFR2-BP ag 105.3*, IDE act 8.8, IDE cell inh -0.9, cardiac RTF act -5.4 and RTF Ca sens inh -0.2.
O=C(COc1cccc2cccnc12)Nc1cccc(S(=O)(=O)N2CCCC2)c1 was read as CRFR2-BP ag -0.4, IDE act 30.1*, IDE cell inh -2.7, cardiac RTF act 4.3 and RTF Ca sens inh -8.4.
CC1CCC/C(=C\Nc2ccc(O)cc2)C1=O (stereo not given) was read as TPT1 inh -0.7, CRFR2-BP ag 0.4, IDE act -2.4, IDE cell inh 1.4, cardiac RTF act 4.6 and RTF Ca sens inh -7.2.
`Cc1ccc(/C=C2\Oc3c(ccc(O)c3CN3CCN(CCO)CC3)C2=O)cc1` gave TPT1 inh 1.2, CRFR2-BP ag 86.0*, IDE act -0.1, IDE cell inh -4.3, cardiac RTF act 32.0* and RTF Ca sens inh -38.4.
For CC(=O)Nc1ccc(S(=O)(=O)NCCc2cc3ccc(C)c(C)c3[nH]c2=O)cc1 the results were TPT1 inh -2.2, CRFR2-BP ag 0.5, IDE act -0.5, IDE cell inh 1.4, cardiac RTF act 4.2 and RTF Ca sens inh -4.9.
For O=c1c2ccccc2sc2ccc(NCCCN3CCOCC3)cc12 the results were TPT1 inh 10.2, CRFR2-BP ag 102.1*, IDE act -11.8, IDE cell inh 4.8, cardiac RTF act 10.1 and RTF Ca sens inh -11.2.
`CCOC(=O)CC1C(=O)NCCN1c1nc2ccc(C)cn2c(=O)c1/C=C1\SC(=S)N(C(C)CC)C1=O` (stereo not given) gave TPT1 inh 137.0* and IDE cell inh 42.5*.
COC(=O)CCc1nc2ccccc2[nH]c1=O was read as TPT1 inh -2.0, CRFR2-BP ag 0.5, IDE act 0.9, IDE cell inh 7.7, cardiac RTF act 4.4 and RTF Ca sens inh -6.0.
O=C(O)c1cccc2cccc(-c3c4ccc(=O)c(O)c-4oc4c(O)c(O)ccc34)c12 was read as CRFR2-BP ag -2.9, IDE act 1.4, cardiac RTF act -43.6 and RTF Ca sens inh 78.8*.
Screening COc1cc(OC)cc(C(=O)NCC2CCCN(Cc3cccc(C(C)=O)c3)C2)c1 (stereo not given) returned TPT1 inh -1.6, CRFR2-BP ag 1.4, IDE act 4.6, IDE cell inh 1.1, cardiac RTF act 1.1 and RTF Ca sens inh -4.3.
Screening CCCc1ccc(C(C)NC(=S)NCc2ccc(F)cc2)cc1 (stereo not given) returned TPT1 inh 0.5, CRFR2-BP ag 53.3*, IDE act 5.3, IDE cell inh -0.3, cardiac RTF act -4.0 and RTF Ca sens inh -0.3.
COc1ccc(N2c3ccccc3CN(Cc3ccccc3)[C@@H](C)[C@H]2Cc2cccnc2)cc1 was read as CRFR2-BP ag 0.7.
COc1ccc(OC)c(NC(=S)N2c3ccccc3CC2C)c1 (stereo not given) was read as TPT1 inh 2.4, CRFR2-BP ag -1.7, IDE act -2.9, IDE cell inh -0.7, cardiac RTF act -0.6 and RTF Ca sens inh -7.2.
`Cc1ccc(Cc2cnc(NC(=O)c3ccco3)s2)cc1` gave TPT1 inh -4.5, CRFR2-BP ag 0.7, IDE act -1.7, IDE cell inh 5.2, cardiac RTF act -1.9 and RTF Ca sens inh -11.9.
Screening C=CCOC(=O)C1=C(C)NC(SCC(=O)N(CC)CC)=C(C#N)C1c1ccccc1 (stereo not given) returned TPT1 inh -2.1, CRFR2-BP ag -1.4, IDE act 14.3, IDE cell inh 0.7, cardiac RTF act -1.5 and RTF Ca sens inh 1.5.
Screening Cc1ccccc1NC(=O)CSc1nnc2ccc(-c3ccncc3)nn12 returned TPT1 inh -2.1, CRFR2-BP ag -1.0, IDE act 0.3, IDE cell inh -2.1, cardiac RTF act 7.4 and RTF Ca sens inh -2.6.
For Cc1cccc(-n2c(C)cc(C=C3C(=O)c4ccccc4C3=O)c2C)c1 the results were TPT1 inh 7.6, CRFR2-BP ag 51.2*, IDE act 1.6, IDE cell inh 6.2, cardiac RTF act 62.5* and RTF Ca sens inh -6.5.
Screening COc1cc(/C=C2\COC/C(=C\c3cc(OC)c(OC)c(OC)c3)C2=O)cc(OC)c1OC returned CRFR2-BP ag -2.8, IDE act 7.0, cardiac RTF act 1.4 and RTF Ca sens inh -3.6.
Screening Fc1ccc(Br)cc1C1C=C(c2cccnc2)Nc2ncnn21 (stereo not given) returned TPT1 inh -14.3, CRFR2-BP ag 53.3*, IDE act 0.8, IDE cell inh 2.7, cardiac RTF act 3.7 and RTF Ca sens inh -9.8.
`O=c1c2ccc(Cl)cc2nc(-c2cccc(C(F)(F)F)c2)n1O` gave TPT1 inh -6.8, CRFR2-BP ag 69.0*, IDE act 4.9, IDE cell inh 0.9, cardiac RTF act -0.3 and RTF Ca sens inh -3.2.
